Reference: PubChem BioAssay AID1467 (National Center for Advancing Translational Sciences (NCATS), 2008)
The whole screen tested about 230,000 compounds, of which fewer than 10 were called active. The call rests on the fitted dose curve; in most records, active means well fitted curve in the direction sought with a large enough effect; inconclusive means small, poorly fitted or top-dose-only effect, or effect the other way, or another doubt; inactive means no such curve, though single readings can be large or run the other way. The list is a sample of the results.

Each compound was assayed against Alpha-galactosidase A (Homo sapiens) (UniProt P06280) (assay: qHTS Assay for Inhibitors of Human alpha-Galactosidase at pH 4.5.). Conditions: purified enzyme, 4-MU-alpha-Gal fluorescence; series mostly up to 105 µM.
Alpha-galactosidase A (Homo sapiens), sequence (P06280 whole entry, looked up): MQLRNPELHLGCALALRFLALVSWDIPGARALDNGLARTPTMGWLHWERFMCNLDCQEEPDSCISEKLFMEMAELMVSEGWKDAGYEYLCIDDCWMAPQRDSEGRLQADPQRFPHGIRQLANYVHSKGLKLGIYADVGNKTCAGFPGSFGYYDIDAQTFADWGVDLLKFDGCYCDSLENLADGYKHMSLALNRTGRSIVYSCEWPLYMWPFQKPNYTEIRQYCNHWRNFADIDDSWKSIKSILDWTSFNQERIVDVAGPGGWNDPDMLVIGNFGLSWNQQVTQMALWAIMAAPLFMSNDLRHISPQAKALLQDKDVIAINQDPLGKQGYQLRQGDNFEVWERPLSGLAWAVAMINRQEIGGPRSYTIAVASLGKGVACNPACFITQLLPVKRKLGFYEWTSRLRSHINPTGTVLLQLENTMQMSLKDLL
Text: NIH Chemical Genomics Center [NCGC]
NIH Molecular Libraries Probe Production centers Network [MLPCN]
Assay Submitter (PI): Wei Zheng
Alpha-galactosidase is a homodimeric glycoprotein that hydrolyzes the terminal alpha-galactosyl moieties from glycolipids and glycoproteins. Deficiency of this enzyme results in Fabry Disease with progressive accumulation of globotriaosylceramide and other glycosphingolipids in vascular endothelial cells that causes renal failure, myocardial infarction and stroke, and premature death in patients. It has been reported that the improper folding and trafficking of alpha-galactosidase resulting from the genetic mutations may account for a significant numbers of Fabry patients. […] We optimized this alpha-galactosidase assay in 1536-well plate format for identifying the novel small molecule inhibitors with the structures other than the sugar analogs in order to develop the new pharmacological chaperones. Although this assay has the same protocol as PubChem AID 992, this is a separate project and, therefore, is published as a separate assay
NCGC Assay Protocol Summary:
This is a fluorogenic enzyme assay with 4-Methylumbelliferyl alpha-D-galactopyranoside as the substrate and human […] as the enzyme preparation. Upon the hydrolysis of this fluorogenic substrate, the resulting product, […]. 4-Methyllumbelliferone, can be excited at 365 nm and emits at 440 nm. This fluorescence which can be detected by a standard fluorescence plate reader. Data were normalized to the controls for basal activity (without enzyme) and 100% activity (with enzyme). In the AC50 values were determined from concentration-response data modeled with the standard Hill equation.
Assay buffer: 50 mM citric acid (titrated with potassium phosphate to pH 4.5), 0.005% Tween-20, pH 4.5. (pH 4.5 is an optimal condition for this enzyme assay)
1536-well assay protocol for the human alpha-galactosidase:
(1) Add 2 ul/well of enzyme (12 nM final)
(2) Add 23 nL compounds in DMSO solution. The final titration was 0.7 nM to 77 uM.
(3) Add 1 ul of substrate (400 uM final)
(4) Incubate at room temperature for 20 min.
(5) Add 2 ul stop solution (1M NaOH and 1M Glycine mixture, pH 10)
(6) Detect the assay plate in a ViewLux plate reader (PerkinElmer) with Ex=365 nm and Em=440nm.
Keywords: MLSMR, MLPCN, NIH Roadmap, qHTS, NCGC, : Alpha-galactosidase, Fabry Disease, pharmacological chaperone, chaperone therapy

Activity change, negative = inhibition, inactive:
O=C(Nc1ccc(Br)cn1)C1CCN(S(=O)(=O)c2cccs2)CC1
Cc1c(/C=N\NC(=O)c2cc3ccccc3o2)c2ccccc2n1C
Nc1cccc(S(=O)(=O)Nc2ccc(SC(F)F)cc2)c1
COc1ccc(-n2cc(CNC3CCOCC3)c(-c3cccc(F)c3)n2)cc1
Cc1cc(NC(=O)CSCc2nc(-c3cccc(Cl)c3)oc2C)no1
CCCCC/C=C\C[C@H](O)/C=C/C=C/C=C/[C@@H](O)CCCC(=O)O
N#CCSc1nn(-c2ccc(F)cc2)c(=S)s1
Cc1nnc(NC(=O)CCC(=O)N2CCC(C)CC2)s1
CCCNC(=O)c1c(Cl)cnn1-c1ccc(C)cc1
COC(=O)C/C=C/[C@@H](C)[C@H](NC(=O)OCC(Cl)(Cl)Cl)c1ccccc1
CC1(OC(=O)c2ccc(Cl)nc2)C(=O)Cc2cc(-c3ccsc3)ncc2C1=O (stereo not given)
CC(=O)c1ccc(N2CCN(CC(=O)Nc3ccccc3N3CCOCC3)CC2)cc1
CCCc1ccc(OCc2ccc(C(=O)N/N=C/c3cccc([N+](=O)[O-])c3)o2)c(OC)c1
C/C=C1\C2C=C(C)CC1(N)c1ccc(=O)[nH]c1C2 (stereo not given)
CCOC(=O)C1=C(O)/C(=C/c2cc(C)n(-c3ccccc3)c2C)N=C1C
CC[C@H](C)[C@@H](NC(=O)O[C@@H]1C(=O)c2cc(OC)ccc2O[C@H]1c1cccc(OC)c1)C(=O)OC
Cc1cc(C)cc(C(=O)NCC(=O)OCC(=O)N2CCCCC2)c1
O=C(CN1CCCCCC1)NCCN1C(=O)S/C(=C\c2ccccc2Cl)C1=O
Cc1ccccc1-c1ccc(C(=O)O)s1
Cc1nc(-c2ccccc2)sc1-c1nnc(C2CC2)o1
O=c1c(O)c(Br)ccc2c(Br)c(O)c(O)c(O)c12
O=C(CSc1nc2ccccc2o1)N/N=C/c1ccccc1C(=O)O
COc1cc(/C=C(/NC(=O)c2ccccc2)C(=O)Nc2cccc(O)c2)c([N+](=O)[O-])cc1OC
CN(CCc1cnn(C)c1)Cc1cn(C)nc1-c1ccccc1F
CC1=C2[C@@H](O)[C@H]([C@@H](C)C(=O)NCCC(C)C)CC[C@@]2(C)C=CC1=O
CC/C=C\C/C=C\C/C=C\C/C=C\C/C=C\C/C=C\CCC(=O)NC(C)C(=O)O (stereo not given)
CCn1c(COc2c(C)cccc2C)nnc1SCc1nc2ccccc2c(=O)[nH]1
Cc1ccnc(NC(=O)CCC(=O)N(CC(=O)NCc2ccccc2)Cc2ccco2)c1
Cc1nc2c(ncn2-c2ccccc2)c(=O)n1NC(=O)CN1CCCC1
CC(=O)Nc1sc2c(c1C(c1cccc(F)c1)N1CCN(CCO)CC1)CCCC2 (stereo not given)
CCCCC[C@H](O)/C=C/[C@@H]1[C@@H](CC(=O)CCC(=O)O)[C@@H](O)C[C@H]1O
O=C1C=C(c2ccccc2)CCC1
COc1ccc(NC(=O)C2CCC(CNc3c(N4CCCCC4)c(=O)c3=O)CC2)c(OC)c1 (stereo not given)
COc1ccc(N2CCN(Cc3nnc(-c4ccccc4)o3)CC2)cc1
CC/C=C\C/C=C\C/C=C\C/C=C\C/C=C\C/C=C\CCC(=O)NCCc1ccc(O)c(O)c1
CCOC(=O)C1=NO[C@@]2(C=C(Br)C(=O)[C@H]3O[C@H]32)C1
C=CCn1c(CCNC(=O)c2cccs2)n[nH]c1=S
Cc1ccccc1NC(=O)c1ccc(COc2ccc3c(C)cc(=O)oc3c2)cc1
COC(=O)Cc1ccc(Oc2ncc(C(F)(F)F)cc2Cl)cc1
CONc1nc2nonc2nc1NOC
CCCCCCCCCCCCC(NC(C)=O)(C(=O)OCC)C(=O)OCC
CCN(CC)CC(=O)Nc1sc2c(c1C(=O)c1ccccc1C)CCC2
CCCCNC(=O)C1CCCN(S(=O)(=O)c2ccc(S(=O)(=O)NCC(C)C)cc2)C1 (stereo not given)
CCOc1cc(NC(=O)CCl)c(OCC)cc1NC(C)=O
CCn1c(CN2C(=O)CSc3ccccc32)n[nH]c1=S
CCOC(=O)N1CCN(c2cc(C)c([N+](=O)[O-])cc2F)CC1
Cc1noc(C)c1C(=O)N(CC(=O)NC1CCCC1)Cc1ccccc1F
CC(C)Oc1ccc(CCc2nnc(SCC(=O)O)n2-c2ccccc2)cc1
Cc1ccccc1CSc1nnc(CCCCCNC(=O)OC(C)(C)C)o1
Cc1ccccc1CCN(CC(=O)NC1CCCCC1)C(=O)c1csnn1
CCc1c(O)nc(SCC(=O)Nc2ccccc2)n(C(C)CC)c1=O (stereo not given)
COc1ccc(NC(=O)c2ccccc2[N+](=O)[O-])cc1OC
CC(C)(C)c1nnc(NC(=O)C2c3ccccc3Oc3ccccc32)s1
O=C(Nc1ccc(N2CCOCC2)nc1)c1c(F)cccc1F
COc1ccc(/C=C/CN2CCCC(C(=O)c3cc(F)ccc3F)C2)cc1 (stereo not given)
Cc1cccc(CN2CCN(Cc3cnn(-c4ccccc4F)c3)CC2CCO)n1 (stereo not given)
CCCCc1ccc(NC(=S)NCCCN2CCOCC2)cc1
C=CCC(C)(O)c1ccco1 (stereo not given)
COc1c(O)cc2oc(-c3ccc(O)c(O)c3)cc(=O)c2c1O
O=C1OCCN1C(=O)[C@H]1[C@H](c2ccc(F)cc2)C(c2ccccc2)=NN1c1ccc(Br)cc1
C=C(C)C(=O)c1ccc(F)cc1
CC(C)(C)OC(=O)NCCCCC1=CC2=CC(=O)C(C)(OC(=O)c3cccs3)C(=O)C2=CO1 (stereo not given)
C=C(C(C)=O)C(O)c1cccs1 (stereo not given)
COc1ccc(C(=O)OCC(=O)NC(=O)CCSc2ccccc2)cc1
Cc1ccc(N2C(=O)C(CC(=O)Nc3cccc(F)c3)N(CCc3ccncc3)C2=O)cc1 (stereo not given)
CCCCCCCCn1c2c(c(=N)c3c1CCC3)CCCC2
CN(c1ccc2nc3ccccc3c(=O)n2n1)C1CCCCC1
Cc1ccc(Nc2nc(N)nc(CN3CCN(Cc4ccccc4)CC3)n2)cc1Cl
Cc1ccc(NC(=O)c2csc3c2CCCC3)cc1
C=CC(C1=CC(=O)C=CC1=O)c1ccc(O)cc1 (stereo not given)
Cc1nc(NC(=O)C2CCCCC2)sc1C
c1ccc(CN=C2Nc3ccccc3CS2)nc1
O=C(CSc1nnc(-c2ccncc2)n1-c1ccc(Cl)cc1)Nc1ccc(C(=O)O)cc1
C[C@H]1Cc2c(-c3ccccc3)nc3c(c2CO1)CN(C(=O)C1CC1)CC3
O=c1c2c(nc3cc(-c4cccc(Cl)c4)[nH]n13)CCCC2
CC(C)C1=CC2=CC[C@H]3[C@](C)(C(=O)O)CCC[C@]3(C)C2CC1 (stereo not given in full)
COc1ccc(CCNC2=CC(=O)CC(C)(C)C2)cc1
O=C(CC(=O)N/N=C\c1cccc(Cl)c1Cl)NCc1ccccc1
COc1cc(NC(=O)c2cncc(-c3ccc(C#N)cc3)c2)cc(C(=O)Nc2cccc(C(F)(F)F)c2)c1
COc1cccc(-c2cc(=O)c3cc(NC(=O)c4ccc(C)cc4)ccc3[nH]2)c1
Cc1nc(-c2ccc(Cl)cc2)sc1C1(C)CC(c2ccccc2F)=NO1 (stereo not given)
COc1ccc(/C=C2\NC(=O)[C@@H]3Cc4ccccc4CN3C2=O)cc1
CC(C)Cc1nc(Nc2ccc(S(=O)(=O)N3CCCC3)cc2)c2nnn(Cc3ccccc3)c2n1
NC(=O)COc1ccc(C23CC4CC(CC(C4)C2)C3)cc1
COc1ccc(OC)c(S(=O)(=O)Nc2cccc(-c3ccc4nncn4n3)c2)c1
COC(=O)C1=C(C(=O)OC)C(c2cc([N+](=O)[O-])ccc2O)c2sc(=O)[nH]c2S1 (stereo not given)
CCCCNS(=O)(=O)c1ccc2nc(SCC(=O)Nc3cc(C)cc(C)c3)[nH]c2c1
CCOC(=O)C1=C(C)c2ccccc2OC1C(=O)OCC (stereo not given)
O=C(COc1cc(Cl)c(Cl)cc1Cl)NC(=O)NC1CCCC1
COc1ccc(-c2c(C)cc3oc(=O)cc(-c4ccccc4)c3c2C)cc1C=O
CCCCCCCCCCCCN1C(=O)CSC1c1cccnc1 (stereo not given)
C=C(C(C)=O)C(O)c1ccc([N+](=O)[O-])cc1 (stereo not given)
C=CCOC(=O)NC(c1ccc(F)c(F)c1)C(C(=O)COC)C(=O)OC (stereo not given)
COc1ccc(-c2nc3c(c4c2C[C@H](c2ccccc2)OC4)CN(C(=O)c2cccnc2)CC3)c(C)c1
COC(=O)C1(C(C)=O)CC2=CC[C@H]3C(=O)N(c4ccccc4)C(=O)[C@H]3[C@@H]2Cc2ccccc2[C@@H]1C[N+](=O)[O-] (stereo not given in full)
Cc1cccc(-c2nc3ccccc3c(=O)n2NC(=O)Cc2ccc(Cl)cc2)c1
O=C(NCc1ccco1)O[C@@H]1C(=O)c2cc(Br)ccc2O[C@H]1c1ccc2c(c1)OCO2
O=C(O)CC(Cc1ccccc1)C(=O)Nc1ccc([N+](=O)[O-])cc1 (stereo not given)
OC[C@H]1O[C@@H](n2cnc3c(N[C@H]4CC5CCC4C5)ncnc32)[C@H](O)[C@@H]1O (stereo not given in full)
COc1cccc([C@@H]2Oc3ccc(Br)cc3C(=O)[C@H]2OC(=O)NCCc2ccc(OC)c(OC)c2)c1
CCOC(=O)C1C/C(=C\C(C)=O)c2cccc(C(F)(F)F)c2O1 (stereo not given)
C/C(Nc1ccc2oc(=O)ccc2c1)=C1/C(=O)CC2[C@@H]1C2(C)C (stereo not given in full)
O=C(NNC(=S)NC1CC2CCC1C2)c1ccc(Cl)cc1 (stereo not given)
COc1cc(NC(=O)c2ccc3c(c2)OCO3)ccc1NC(=O)c1cccs1
CC(=O)Nc1ccc(NC(=O)CSc2ncnc3c2cnn3Cc2ccccc2)cc1
